# Assays:
# Settings in all cases: concentration: 1 μM, replicates: in singlicate; n = 1
# MINK = system: T1, MINK
# T1 construct: gene MINK1
# MKK7 = system: MKK7
# MKNK1 = system: MKNK1
# MKNK2 = system: MKNK2
# MLCK = system: T2, MLCK
# T2 construct: gene MYLK3
# MLK1 = system: T3, MLK1
# T3 construct: gene MAP3K9
# MLK2 = system: MLK2
# MLK3 = system: MLK3
# MRCKA = system: MRCKA
# MRCKB = system: T4, MRCKB
# T4 construct: gene CDC42BPB
# MST1R = system: MST1R
# MST1 = system: T5, MST1
# T5 construct: gene STK4
# MST2 = system: T6, MST2
# T6 construct: gene STK3
# MST3 = system: T7, MST3
# T7 construct: gene STK24
# MST4 = system: MST4
# MTOR = system: MTOR
# MUSK = system: MUSK
# MYLK2 = system: MYLK2
# MYLK4 = system: MYLK4
# MYLK = system: MYLK
# 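Further: KINOMEscan kinase panel screen.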
SMILES,%Inh (MINK) [%],%Inh (MKK7) [%],%Inh (MKNK1) [%],%Inh (MKNK2) [%],%Inh (MLCK) [%],%Inh (MLK1) [%],%Inh (MLK2) [%],%Inh (MLK3) [%],%Inh (MRCKA) [%],%Inh (MRCKB) [%],%Inh (MST1R) [%],%Inh (MST1) [%],%Inh (MST2) [%],%Inh (MST3) [%],%Inh (MST4) [%],%Inh (MTOR) [%],%Inh (MUSK) [%],%Inh (MYLK2) [%],%Inh (MYLK4) [%],%Inh (MYLK) [%]
Cn1cncc1C(=O)NC1CCN(c2ccnc(Nc3ccc(F)cc3)n2)C1 (centres unmarked) [GSK1379717],0,10,0,5,0,0,0,0,2,0,34,0,34,0,0,0,0,1,0,0
c1ccc(-c2ccnc3[nH]ccc23)cc1 [SB-693578],19,0,0,25,0,0,0,0,15,0,9,3,4,0,0,29,0,0,0,12
O=c1cc(N2CCOCC2)nc2n(Cc3ccccc3F)ccn12 [GSK2297428],8,0,0,0,0,0,0,38,4,0,26,8,0,0,0,13,0,0,0,12
COc1cccc(C2=C(Nc3cc(Cl)c(O)c(Cl)c3)C(=O)NC2=O)c1 [SB-390767],0,26,6,26,0,0,4,0,0,3,13,100,29,0,0,44,5,10,9,0
CS(=O)(=O)Cc1ccc(Nc2nccc(-c3c(-c4cccc(NC(=O)C5CCCCC5)c4)nn4ncccc34)n2)cc1 [GSK350559],0,21,25,13,3,2,7,13,0,0,11,11,44,3,23,18,0,0,0,31
CSc1ccc(-c2nc3n(c2-c2ccncc2)CCC3)cc1 [SKF-105561],15,1,0,20,0,0,0,0,0,0,0,0,9,0,20,0,0,3,0,0
COc1ccc(Nc2nccc(N3CCC(NC(=O)C(C)c4ccc(Cl)cc4)C3)n2)cc1 (centres unmarked) [GSK1379735],1,10,12,2,14,0,43,21,15,2,39,44,26,0,3,26,24,3,2,11
COC(=O)c1cccc(NC(=O)NC2CCN(c3ccnc(Nc4ccc(F)cc4)n3)C2)c1 (centres unmarked) [GSK1379725],0,0,0,1,0,0,0,0,4,0,39,0,0,0,0,7,0,0,0,0
CNc1nc(-c2ccc3c(N)n[nH]c3c2)cc(N2C[C@@H](C(=O)NC3CCCCC3)OC[C@H]2C)n1 [GSK2375584],11,0,10,0,0,0,23,20,4,0,30,0,0,18,0,0,16,0,0,18
Cc1cccc2c(-c3ccncn3)c(-c3ccc(F)cc3)nn12 [GW515532],0,0,0,3,0,0,28,4,0,0,26,7,0,15,0,9,12,0,0,0

# From PMC5540273 (PLoS ONE, 2017)
